SMILES strings stand for the structures. Active and inactive are the calls of the source. Unless noted, how the calls were made is not given here.

We go through seven molecules from PubChem BioAssay.

Assay [1] can be described thus: compound effects on lung adenocarcinoma cell viability – A549, calcein-AM fluorescence, 48 h, basal, profiling panel (AID 1162). Further: test concentration not given here. Conditions: higher = more signal.
Assay [2] can be described thus: compound effects on differentiated 3T3-L1 adipocyte viability – cell-based, 3T3-L1 adipocytes, calcein-AM fluorescence, 48 h, basal, profiling panel (AID 1163). Further: test concentration not given here. Conditions: 3T3-L1 adipocytes viability, higher = more signal.
Assay [3] in a line: compound effects on hepatocellular carcinoma cell viability – HepG2, calcein-AM fluorescence, 48 h, basal, profiling panel (AID 1164). Further: test concentration not given here. Conditions: higher = more signal.
Assay [4] can be described thus: compound effects on multiple myeloma cell viability – MM1S, calcein-AM fluorescence, 48 h, basal, profiling panel (AID 1165). Further: test concentration not given here. Conditions: higher = more signal.
A short description of assay [5]: calcein-AM signal in unstimulated myeloma cells – cell-based, calcein-AM fluorescence, 48 h, PK04 Diversity Set, profiling panel (AID 1166).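 Further: cells grown under basal conditions without added stimulus; test concentration not given here.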 Conditions: RPMI8226 myeloma viability, higher = more signal.
A short description of assay [6]: JC-1 mitochondrial signal, unstimulated HepG2 cells – cell-based, JC-1 fluorescence, 24 h, 100 nL compound, profiling panel (AID 1167). Further: test concentration not given here. Conditions: HepG2 mitochondrial potential, higher = more signal.
The nature of assay [7]: JC-1 mitochondrial signal, unstimulated adipocytes – cell-based, JC-1 fluorescence, 3T3-L1 adipocytes, 24 h, 100 nL compound, profiling panel (AID 1168). Further: test concentration not given here. Conditions: JC-1 mitochondrial fluorescence, higher = more signal, called active from +8 up or from −8 down.
Assay [8] is described as follows: JC-1 mitochondrial signal, unstimulated myeloma cells – cell-based, JC-1 fluorescence, RPMI8226, 24 h, 100 nL compound, profiling panel (AID 1169). Further: test concentration not given here. Conditions: JC-1 mitochondrial potential fluorescence, higher = more signal.
The nature of assay [9]: JC-1 mitochondrial signal, unstimulated MM1S myeloma – cell-based, JC-1 fluorescence, 24 h, 100 nL compound, profiling panel (AID 1170). Further: test concentration not given here. Conditions: MM1S mitochondrial potential, higher = more signal.
Assay [10] can be described thus: resazurin metabolic signal in A549 cells – cell-based, resazurin fluorescence, 24 h, PK04 Diversity Set, profiling panel (AID 1171). Further: test concentration not given here. Conditions: A549 viability, higher = more signal, called active from +8 up or from −8 down.
Assay [11] can be described thus: resazurin metabolic signal in HepG2 cells – cell-based, resazurin fluorescence, 24 h, PK04 Diversity Set, profiling panel (AID 1172). Further: test concentration not given here. Conditions: HepG2 viability, higher = more signal. On the technique in general: Resazurin is reduced to fluorescent resorufin, in cell work by metabolically active cells.
The nature of assay [12]: budding yeast growth changes without added modifier – OD600, strain BY4716, 24 h, basal condition, primary screen (AID 1173). Conditions: S. cerevisiae BY4716 growth, OD600, 24 h; higher = more signal, called active from +8 up or from −8 down.
Assay [13] is described as follows: viability profiling in MM1S myeloma cells – cell-based, resazurin fluorescence, basal, 24 h, PK04 Diversity Set, profiling panel (AID 1174). Further: test concentration not given here. Conditions: higher = more signal, called active from +8 up or from −8 down.
In assay [14] the target is Dihydroorotate dehydrogenase (quinone), mitochondrial (Plasmodium falciparum (isolate 3D7)) (UniProt Q08210). Kind of assay: inhibition of P. falciparum DHODH – biochemical, C-terminal His tag, absorbance 600 nm, primary screen (AID 1175).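 Further: recombinant parasite enzyme with a five histidine tag at its C terminus; test concentration not given here.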 Conditions: PfDHODH enzyme, DCIP absorbance 600 nm; higher = more signal, called active from +8 up or from −8 down.
Chain of Dihydroorotate dehydrogenase (quinone), mitochondrial (Plasmodium falciparum (isolate 3D7)) (Q08210 whole entry, looked up): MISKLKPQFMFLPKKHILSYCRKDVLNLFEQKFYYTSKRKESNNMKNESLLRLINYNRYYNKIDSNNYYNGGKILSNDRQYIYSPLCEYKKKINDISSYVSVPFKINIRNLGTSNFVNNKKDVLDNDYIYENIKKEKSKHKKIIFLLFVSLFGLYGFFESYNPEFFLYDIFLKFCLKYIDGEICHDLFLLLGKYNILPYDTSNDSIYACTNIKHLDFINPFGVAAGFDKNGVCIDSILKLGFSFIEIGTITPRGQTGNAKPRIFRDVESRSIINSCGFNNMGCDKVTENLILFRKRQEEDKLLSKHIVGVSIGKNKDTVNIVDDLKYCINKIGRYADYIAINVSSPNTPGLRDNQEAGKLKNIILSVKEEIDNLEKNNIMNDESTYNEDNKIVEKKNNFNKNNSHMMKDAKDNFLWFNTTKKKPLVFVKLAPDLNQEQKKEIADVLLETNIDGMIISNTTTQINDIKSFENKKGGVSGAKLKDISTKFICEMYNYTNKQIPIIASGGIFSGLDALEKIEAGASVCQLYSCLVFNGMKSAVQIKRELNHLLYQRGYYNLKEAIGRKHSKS
Assay [15] can be described thus: inhibition of PAO1 biofilm formation – strain PAO1, LB-PBS medium, absorbance 600 nm, primary screen (AID 1176). Further: test concentration not given here. Conditions: P. aeruginosa PAO1 growth/biofilm, A600, 12 h; higher = more signal.
A short description of assay [16]: growth modulation of vineyard yeast isolate – strain RM11-1a, OD600, basal, 24 h, primary screen (AID 1177).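 Further: cultures grown under basal conditions with no added stressor; test concentration not given here.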 Conditions: S. cerevisiae RM11-1a growth, OD600, 24 h; higher = more signal, called active from +8 up or from −8 down.
Assay [17] in a line: growth of efflux-deficient E. coli DRC39 – strain DRC39, OD650, 24 h, E. coli filamentation inducers, primary screen (AID 1178).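 Further: growth measured as culture turbidity by optical density at 650 nm; test concentration not given here.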 Conditions: E. coli DRC39 acrAB, higher = more signal, called active from +8 up or from −8 down.
The nature of assay [18]: growth of efflux-deficient E. coli DRC39 – strain DRC39, OD650, 48 h, E. coli filamentation inducers, primary screen (AID 1179).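 Further: screen aims at cell division blockers that make cells filament.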 Conditions: E. coli DRC39 delta-acrAB growth, higher = more signal, called active from +8 up or from −8 down.
The nature of assay [19]: viability profiling in RPMI8226 myeloma cells – cell-based, resazurin fluorescence, basal, 24 h, PK04 Diversity Set, profiling panel (AID 1180).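 Further: RPMI8826 multiple myeloma cell line at 5000 cells per well; test concentration not given here.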 Conditions: higher = more signal.
In assay [20] the target is E3 ubiquitin-protein ligase XIAP (Homo sapiens) (UniProt P98170). Nature of the assay: small molecules binding XIAP protein – biophysical, small-molecule microarray, fluorescence 635 nm, primary screen (AID 1181).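 Further: score merges 667 nm emission and signal to noise over triplicate slides.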 Conditions: higher = more signal.
Chain of E3 ubiquitin-protein ligase XIAP (Homo sapiens) (P98170 whole entry, looked up): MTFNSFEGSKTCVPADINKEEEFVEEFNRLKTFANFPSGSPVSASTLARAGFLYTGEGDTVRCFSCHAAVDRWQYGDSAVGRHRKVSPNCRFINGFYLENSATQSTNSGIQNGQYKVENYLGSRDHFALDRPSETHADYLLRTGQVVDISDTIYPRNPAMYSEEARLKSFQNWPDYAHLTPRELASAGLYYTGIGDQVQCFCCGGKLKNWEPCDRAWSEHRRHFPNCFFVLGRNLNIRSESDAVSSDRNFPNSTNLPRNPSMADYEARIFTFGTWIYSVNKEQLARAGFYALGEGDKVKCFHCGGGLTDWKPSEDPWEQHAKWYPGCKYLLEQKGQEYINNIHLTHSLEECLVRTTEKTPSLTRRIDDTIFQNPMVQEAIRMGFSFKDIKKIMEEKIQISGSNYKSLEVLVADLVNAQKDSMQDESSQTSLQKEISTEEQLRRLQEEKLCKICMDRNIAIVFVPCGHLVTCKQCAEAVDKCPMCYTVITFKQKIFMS

Take `CC(C)N1CC=CC23O[C@@H]4C=CCOC(=O)[C@@H]4[C@H]2C(=O)N(CCCO)[C@@H]3C1=O` (stereo not given in full): the z-score is 0.555 in assay [1]; 2.67 in assay [2]; -1.01 in assay [3]; 0.34 in [4]; -0.258 in assay [5]; -0.4 in assay [6]. Further, the z-score in assay [7] was 0.253 (inactive); in assay [8] it was 0.354; in [9] it was -1.5; in assay [10], 0.108 (inactive); in assay [11], -0.128; in assay [12], -1.91 (inactive). In addition, the z-score in assay [13] was 1.34 (inactive); in assay [15], 0.248 (inactive); in assay [16] it was -1.68 (inactive); in assay [17] it was -0.135 (inactive); in [18], 0.2 (inactive); in [19] it was 0.939. Moreover, the composite z-score in assay [14] was -0.201 (inactive); in [20] it was 0.29.
Regarding `C=C[C@@H](OC)[C@H](OC(=O)Nc1ccc(SC)cc1)c1ccc(O)c(F)c1`, the z-score in [1] was -0.247; in assay [2], -0.19; in [3], -0.419; in assay [4], -1.4; in assay [5], -0.515; in [6], -2.52. The z-score in [7] is 1.47 (inactive); in assay [8] it was -0.362; in assay [9], -0.317; in [10], -0.637 (inactive); in [11] it was -0.626; in assay [12] it was -2.65 (inactive). For the same molecule, the z-score was -0.807 (inactive) in assay [13]; 1.22 (inactive) in assay [15]; 1.95 (inactive) in assay [16]; -0.881 (inactive) in [17]; -1.19 (inactive) in assay [18]; -0.649 in assay [19]. Moreover, the results for the composite z-score in assay [14] and in assay [20] were 0.592 (inactive) and -0.117, respectively.
Consider `C=CCOC(=O)[C@H]1[C@@H]2C(=O)O[C@@H](c3ccccc3)[C@@H](c3ccccc3)N2[C@@H](c2ccc(OCCOC(=O)[C@H]3C[C@H]4C(=O)N[C@@H](CC(C)C)C(=O)N4[C@H]3c3cccc(OCCO)c3)cc2)[C@]12C(=O)Nc1ccc(I)cc12`, for which the z-score in assay [1] was -0.681; in assay [2], 0.329; in [3], 0.281; in [4], -1.15; in [5], -0.0034; in assay [6], 1.69. In addition, the z-score in assay [7] is 0.681 (inactive); in assay [8], -0.762; in assay [9] it was -0.7; in assay [10], -0.0975 (inactive); in [11], -0.054; in assay [12], 1.9 (inactive). In addition, the z-score is -0.414 (inactive) in assay [13]; 2.9 (inactive) in assay [15]; 0.447 (inactive) in assay [16]; -0.0744 (inactive) in [17]; -0.62 (inactive) in assay [18]; -0.385 in assay [19]. The composite z-score was 0.124 (inactive) in [14] and -0.0174 in assay [20].
`O=C(NCc1ccccc1)[C@@H]1c2ccccc2C(=O)N(Cc2ccccc2C(F)(F)F)[C@H]1c1ccc(CO)cc1`: the z-score in assay [1] is 0.369; in assay [2], 0.275; in [3] it was 1.53; in assay [4], 0.0209; in assay [5], -0.133; in assay [6] it was 2.36. Further, the z-score was -0.182 (inactive) in assay [7]; 0.744 in [8]; -0.962 in assay [9]; -0.307 (inactive) in [10]; -0.431 in [11]; 0.036 (inactive) in [12]. For the same molecule, the z-score in [13] is -0.433 (inactive); in assay [15], 1.19 (inactive); in [16], 0.0858 (inactive); in assay [17], 0.232 (inactive); in assay [18], 0.56 (inactive); in [19], -0.137. For the same molecule, the composite z-score in assay [14] was 0.154 (inactive); in assay [20], -0.107.
In the case of `CCCCCCCCCCC(O)C1C=CC2C(=O)N(C)C(=O)C2N1Nc1ccc([N+](=O)[O-])cc1[N+](=O)[O-]` (stereo not given), the z-score in assay [1] is -0.783; in [2] it was -0.801; in assay [3], -1.2; in [4] it was -3.69; in assay [5] it was -4.05; in [6] it was 0.693. Moreover, the z-score in [7] was -1.21 (inactive); in assay [8], -0.935; in assay [9], -1.8; in assay [10] it was -0.283 (inactive); in [11], -1.62; in assay [12] it was 0.869 (inactive). Besides, the z-score in [13] is -1.64 (inactive); in assay [15], 0.695 (inactive); in [16] it was 0.945 (inactive); in assay [17], -1.26 (inactive); in [18] it was -0.459 (inactive); in assay [19], -1.67. Besides, the composite z-score in assay [14] is -1.39 (inactive); in [20] it was -0.0994.
For `O=C1NC(=O)C2C1C=CC(C(O)c1c(F)cccc1Cl)N2Nc1ccc(Cl)cc1Cl` (stereo not given), the z-score in assay [1] was -2.11; in assay [2] it was 0.0772; in assay [3], -2.82; in [4] it was -3.64; in assay [5], -1.39; in assay [6], -3.44. Besides, the z-score in assay [7] was -0.775 (inactive); in assay [8], -1.06; in [9], -1.46; in [10], -2.22 (inactive); in assay [11] it was -3.13; in assay [12] it was -14.8 (active). In addition, the z-score in [13] was -2.21 (inactive); in assay [15], 1.44 (inactive); in [16], -1.12 (inactive); in assay [17], -0.854 (inactive); in assay [18] it was -1.44 (inactive); in assay [19], -2.2. Besides, the composite z-score is 0.0047 (inactive) in assay [14] and 0.482 in assay [20].
On to `C=C(COC)/C(=C/C[C@H](OC(=O)c1ccncc1)c1ccccc1OCCO)c1cnc2ccccc2c1`, for which the z-score in [1] is 0.265; in assay [2], 0.688; in assay [3], -0.693; in assay [4] it was -2.28; in assay [5], -0.533; in assay [6] it was 1.23. The z-score in assay [7] was -0.296 (inactive); in assay [8], -0.32; in assay [9] it was -0.0279; in [10], 2.05 (inactive); in [11], 2.02; in [12] it was -0.865 (inactive). Also, the z-score in assay [13] is 0.247 (inactive); in assay [15] it was -0.104 (inactive); in [16], -0.0351 (inactive); in assay [17], 0.213 (inactive); in [18] it was -0.121 (inactive); in assay [19], 0.377. For the same molecule, the composite z-score in [14] is -3.12 (inactive); in [20], -0.0102.
